Source: PubChem BioAssay (NCI)
Compounds without any hit were thinned out: in the full panel of roughly 79,000, 15% have a hit. Cut-off read from the data, not from the text of the source: active = growth inhibition above about 70%; inactive = the rest.

Assays:
[1] = NCI Yeast Anticancer Drug Screen. Data for the rad50 strain (AID 155);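 note: 0% = growth of vehicle-only cultures of the same strain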; settings: S. cerevisiae rad50 strain growth inhibition; at 50.0 µM; hits give high values
Summary of the method: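 DNA repair mutant yeast, compound exposure, growth read-out; inhibition is taken relative to vehicle.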

[2] = NCI Yeast Anticancer Drug Screen. Data for the mec2-1 strain (AID 157); settings: S. cerevisiae mec2-1 strain, at 50.0 µM, hits give high values
Summary of the method: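 Yeast mec2-1 mutant treated with compound. Readout: growth inhibition vs vehicle controls.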

[3] = NCI Yeast Anticancer Drug Screen. Data for the sgs1 mgt1 strain (AID 161);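 note: 0% = growth of cultures given vehicle only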; settings: S. cerevisiae sgs1 mgt1 strain, at 50.0 µM, hits give high values
Summary of the method: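 Genetically altered yeast, compound exposure, growth inhibition relative to vehicle.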

[4] = NCI Yeast Anticancer Drug Screen. Data for the cln2 rad14 strain (AID 165);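 note: 0% = growth equal to vehicle treated cultures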; settings: S. cerevisiae cln2 rad14 strain, at 50.0 µM, hits give high values
Summary of the method: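 cln2 rad14 yeast strain; compound exposure; growth inhibition read vs vehicle controls.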

[5] = NCI Yeast Anticancer Drug Screen. Data for the bub3 strain (AID 167); settings: S. cerevisiae bub3 mutant strain, at 50.0 µM, hits give high values
Summary of the method: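 In this screen, a yeast mutant lacking normal mitotic checkpoint function is challenged with compound. Relative growth versus vehicle gives the inhibition value.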

[6] = NCI Yeast Anticancer Drug Screen. Data for the mlh1 rad18 strain (AID 175); settings: S. cerevisiae mlh1 rad18 strain growth inhibition; at 50.0 µM; hits give high values
Summary of the method: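 Yeast w/ defined DNA-repair lesions; compound exposure; growth vs vehicle controls → % inhibition.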

Measured: growth inhibition

CCCCCCCCCCCCS(=O)(=O)N/N=C(\c1ccccc1Cl)N1CCOCC1
inactive: [1] 48.2% | [2] 33.5% | [3] 45.9% | [4] 48.2% | [5] 55.8% | [6] 51.2%

CN1NC(c2ccccc2)NN(C)C1=S
inactive: [1] -19.8% | [2] -25.6% | [3] -12% | [4] -16.6% | [5] -4.45% | [6] 3.05%

CCOC(=O)/C=C/C(=O)NN
inactive: [1] 11.4% | [2] -6.35% | [3] 2.6% | [4] -26% | [5] 0.4% | [6] 5.6%

NC(=O)C1C[C@@H](O)CN1C(=O)c1ccc2c(c1)OCO2 (some centres not stated)
inactive: [1] -11.6% | [2] -9.8% | [3] -24.6% | [4] 6.5% | [5] 3.05% | [6] 1.25%

O=C(NNC(=S)Nc1ccc(S(=O)(=O)N2CCCCC2)cc1)c1ccncc1
inactive: [1] 5.25% | [2] 11.1% | [3] 33.5% | [4] 4.2% | [5] 33% | [6] 46%

C/C=C/C1OCC(C)(C)CO1
inactive: [1] -0.8% | [2] 22.9% | [3] -12.9% | [4] -46.8% | [5] -24.7% | [6] -1.5%

COC(=O)c1ccc(C(=O)OC)c2nn3c(N)nnc3nc12
inactive: [1] 8.85% | [2] 15% | [3] 7.55% | [4] -12.4% | [5] 9.15% | [6] 2.9%

CC(=O)Oc1c(OC(C)C)c(C)c(O[Si](C(C)C)(C(C)C)C(C)C)c2[nH]c3ccccc3c12
inactive: [1] 33.9% | [2] -5.05% | [3] -23.2% | [4] -10.9% | [5] -12.4% | [6] -29.7%

C1CNCCNCCN1
inactive: [1] 7.65% | [2] -1.05% | [3] 10.1% | [4] 21.1% | [5] 25.5% | [6] -4.3%

CCOC(=O)c1c(NCCO)c(-c2ccccc2)c(=O)n2c1[nH]c1ccccc12
inactive: [1] 2.1% | [2] 6.6% | [3] 4.8% | [4] -1% | [5] -0.9% | [6] 14.9%

COC(=O)NCC(OC(=O)c1cc2c(cc1I)OCO2)C1=CCCCC1 (configuration not stated)
inactive: [1] 54.5% | [2] 30.1% | [3] 37.6% | [4] 29.2% | [5] 48.8% | [6] 28.8%

CC(=O)OC1(C#N)CC2OC1C1N=NN(C(=O)OC(C)(C)C)C21 (configuration not stated)
inactive: [1] 18.2% | [2] 2.15% | [3] 4.8% | [4] 21.8% | [5] 16.1% | [6] 19.2%

Cc1ccc(S(=O)(=O)N2CCCC(=O)c3ccccc32)cc1
inactive: [1] -12.4% | [2] 14.4% | [3] -12.9% | [4] 9.35% | [5] 12.1% | [6] 11.3%

CC1CC=CCC1COB(OCC1CC=CCC1C)OCC1CC=CCC1C (configuration not stated)
inactive: [1] 22.8% | [2] -21.5% | [3] 29.1% | [4] 23.1% | [5] 24.3% | [6] -0.25%

CN(C)C(=S)/N=C1\SCS(=O)(=O)N1C
inactive: [1] 14.2% | [2] 6.55% | [3] -6% | [4] 7.7% | [5] -6.6% | [6] 9.15%

C[Si](C)(CCCOC(N)=O)COC(N)=O
inactive: [1] -15.2% | [2] -6.55% | [3] -18.4% | [4] -4.1% | [5] 4.8% | [6] -18.9%

CCCS(=O)(=O)CCCCCCCCCCC(=O)O
inactive: [1] -5.45% | [2] -11.4% | [3] -7.8% | [4] -28.7% | [5] -7.15% | [6] -6.2%

Cc1ccccc1CN
inactive: [1] 28.9% | [2] 3.05% | [3] -10.8% | [4] 1.05% | [5] 18.3% | [6] 23.6%

O=C(OCC(O)C(O)C(O)C(SCc1ccccc1)SCc1ccccc1)c1ccc([N+](=O)[O-])cc1 (configuration not stated)
inactive: [1] 23.6% | [2] 3.1% | [3] 31.6% | [4] 20.4% | [5] -1% | [6] 5.85%

COc1ccc(C(Nc2ccccn2)c2cc(C(C)(C)C)cc(C(C)(C)C)c2O)cc1 (configuration not stated)
inactive: [1] 43.6% | [2] -2.95% | [3] 9.45% | [4] 12.4% | [5] 41.9% | [6] 38.8%

CCOC(=O)Nc1ccccc1F
inactive: [1] 4.4% | [2] -16.1% | [3] -3.95% | [4] -6.15% | [5] 4.75% | [6] 9%

COC(=O)C1=C(NC(=O)Nc2ccc(OC)cc2)OC(C)(C)C1c1ccc(Cl)cc1 (configuration not stated)
inactive: [1] 25.9% | [2] 41.7% | [3] 30.4% | [4] 3.75% | [5] 24.1% | [6] 43.4%

CCOC(=O)c1c(C)cc2ccccn12
inactive: [1] -11.4% | [2] -12.4% | [3] 0.05% | [4] -26.7% | [5] 8.3% | [6] 11.2%

C1C[S][Ge]2([S]CCS1)[S]CCSCC[S]2
inactive: [1] -10.4% | [2] -30.5% | [3] -16.6% | [4] -15.5% | [5] -30.6% | [6] -14.8%

Cc1ccc(C)c2c3c(sc12)CCCC3
inactive: [1] -7.85% | [2] -5.4% | [3] -7.15% | [4] -17.2% | [5] 0.45% | [6] 2.95%

COC(=O)C1C(O)C(C)C(OC(C)=O)C(C)/C=C\C=C(C)C(=O)Nc2c(C)c(OC(C)=O)c3c(c2O)C(=O)C(C)=C2OCOC(=C23)C(C)=CC(C)(O)C(O)C(C)C1O (configuration not stated)
inactive: [1] 3.25% | [2] -18.8% | [3] 15.7% | [4] 3.35% | [5] 26.8% | [6] 20.9%

CC1CCC(C(C)C)C(OS(=O)(=O)c2ccccc2)C1 (configuration not stated)
inactive: [1] 0.1% | [2] -26.7% | [3] -10.4% | [4] 17.3% | [5] 11.6% | [6] 1.8%

CC(C)(C)N=C(N)NC#N
inactive: [1] 9.6% | [2] 9.25% | [3] -9.85% | [4] 17.1% | [5] -4.5% | [6] -33.3%

O=C(COc1ccc(F)cc1)OCCO
inactive: [1] 13.9% | [2] -20.9% | [3] -2.55% | [4] -33.2% | [5] -15.3% | [6] -18.9%

CCOC(=O)c1c[nH]c2nc(N)ccc2c1=O
inactive: [1] -3.75% | [2] -0.2% | [3] 9.9% | [4] -16.4% | [5] -0.7% | [6] -5.4%

CNC(=O)NC(c1ccc2c(c1)OCO2)c1cc2c(cc1O)OCO2 (configuration not stated)
inactive: [1] 10.8% | [2] -2.7% | [3] 13.9% | [4] 14.2% | [5] 19.2% | [6] 24.6%

CCCCn1cnc2c(=S)nc[nH]c21
inactive: [1] -2.7% | [2] -1.9% | [3] -6.35% | [4] -11.6% | [5] -1% | [6] -0.95%

Cc1cc(OC(=O)c2ccccc2)cc(C)c1OC(=O)c1ccccc1
inactive: [1] 10% | [2] 2.9% | [3] 0.1% | [4] -6.15% | [5] 7.15% | [6] -6.7%

CCC(O)(CC)c1ccc2ncccc2c1
inactive: [1] 3.6% | [2] 6.05% | [3] 7.7% | [4] -19.1% | [5] -6.65% | [6] 7%

Cc1ccc(C)c(OC(=O)Nc2ccccc2)c1
inactive: [1] -3.15% | [2] 4.8% | [3] -10.1% | [4] -4.1% | [5] -3.7% | [6] -11.9%

COc1cc(OC)c(NC(=O)ON2C(=O)c3ccccc3C2=O)cc1Cl
inactive: [1] 8.2% | [2] -1.75% | [3] -2.3% | [4] 11.8% | [5] 0.5% | [6] 24.6%

COC1CCC(O)C(C=Nc2ccccc2)C1 (configuration not stated)
inactive: [1] 4.8% | [2] -1.85% | [3] -11.8% | [4] 4.35% | [5] 8.5% | [6] -18.8%
